Paper PMC5540273 (PLoS ONE, 2017)

What follows are compounds tested on BRSK1. Conditions: concentration: 1 μM, replicates: in singlicate; n = 1.
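Note: KINOMEscan kinase panel screen.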

| SMILES | %Inh [%] |
| --- | --- |
| Cc1cccc(-c2cc(-c3c[nH]nc3-c3ccccn3)ccn2)c1 [GW679395] | 0 |
| COc1ccc(-c2coc3ccc(-c4nnc(SCc5cccc(C#N)c5)o4)cc23)cc1 | 0 |
| COc1ccc(CNC(=O)NC2CCN(c3ccnc(Nc4ccc(F)cc4)n3)C2)cc1 (stereo not drawn) [GSK1379706] | 0 |
| COc1cc2ncn(-c3cc(OCc4ccncc4Br)c(C(N)=O)s3)c2cc1OC [GW854278] | 25 |
| Cc1nnc(-c2ccc(C)c(-c3ccc(C(=O)O)cc3)c2)o1 [GW608005] | 2 |
| COc1cc2ncn(-c3cc(OCCCc4ccccc4)c(C(N)=O)s3)c2cc1OC [GSK205189] | 1 |
| Cc1cc(Nc2nc(-c3cccc(C)n3)nc3ccccc23)ccn1 [GW872411] | 0 |
| Cc1ccc(-c2ccc3c(ccc4sc5c(c43)NC[C@@H](C)N=C5N(C)C)n2)cn1 | 0 |
| CCc1ccc(-c2ccc3c(c2)-c2nn(C)cc2S(=O)(=O)N3C)cc1 | 0 |
| Nc1n[nH]c2ncc(-c3ccccc3)cc12 [SB-517081] | 0 |
| Nc1ncnc2c1ncn2-c1cccc2ccccc12 [SKF-97184] | 0 |
| O=C(NCCNc1ccnc(Nc2ccc(F)cc2)n1)Nc1ccc2c(c1)OCO2 [GSK1379882] | 11 |
| O=C(Nc1n[nH]c2nc(-c3ccccc3)c(Br)cc12)C1CC1 [SB-708998] | 60 |
| Cl.NS(=O)(=O)c1cccc(Nc2cc(-c3ccc(F)cc3)n[nH]2)c1 [GW824645] | 0 |
| O=C(Nc1ccc2c(c1)OCO2)NC1CCN(c2ccnc(NCc3ccc(F)cc3)n2)CC1 [GSK1379859] | 0 |
| CC(C)(C)c1ccc(C(=O)Nc2cn3cc(-c4ccccc4)ccc3n2)cc1 | 0 |
| C[C@@H]1CC[C@H](C(=O)NC2CCCCC2)CN1c1cc(-c2ccc3c(N)n[nH]c3c2)nc(N)n1 [GSK2291363] | 0 |
| O=C(Nc1n[nH]c2nc(-c3ccccc3)c(Cl)cc12)C1CC1 [SB-734909] | 70 |

| SMILES | %Inh [%] |
| --- | --- |
| COC(=O)c1c(-c2ccccc2)c2cc(Br)ccc2c(=O)n1Cc1ccc(NC(=O)CCC(=O)O)cc1 | 0 |
| O=C(Nc1n[nH]c2cc(-c3ccccc3F)ccc12)C1CC1 [SB-733371] | 22 |
| Cc1nc(N(C)[C@H]2CN(C(=O)CC#N)CC[C@H]2C)c2cc[nH]c2n1 | 0 |
| Cc1nn2c(=O)cc(N3CCOCC3)nc2n1Cc1cccc(Cl)c1Cl [GSK2342769] | 0 |
| Cc1cccc(-c2nc(Nc3ccc4c(cnn4C)c3)c3ccccc3n2)n1 [GW876731] | 0 |
| FC(F)(F)c1ccc(-c2ncn(CCCN3CCOCC3)c2-c2ccncc2)cc1 [SB-217780] | 13 |
| COc1cc(Nc2ccnc3ccc(C(F)(F)F)cc23)cc(OC)c1OC [GW577382] | 0 |
| CCS(=O)c1ccc(-c2coc3ccc(-c4nnc(C)o4)cc23)cc1 (stereo not drawn) | 0 |
| O=c1cc(N2CCOCC2)nc2n(Cc3ccc(F)c(Cl)c3)ccn12 [GSK2297099] | 0 |
| CCC(=O)c1c(-c2ccccc2)c2cc(Cl)ccc2c(=O)n1Cc1cc(S(C)(=O)=O)n(CCC(C)(C)O)n1 | 11 |
| Cn1c(=O)c(F)c(Nc2ccc(I)cc2F)c2c(=O)n(OC[C@H](O)CO)cnc21 | 0 |
| COc1cc(OC)cc(-c2cc3cnc(N)nc3nc2NC(=O)NC(C)(C)C)c1 | 0 |
| Fc1cccc(CSc2nnc(-c3ccc4c(c3)CCO4)o2)c1 | 0 |
| COc1cc(Nc2nccc(N3CCC(NC(=O)C4COc5ccccc5O4)C3)n2)cc(OC)c1OC (stereo not drawn) [GSK1379761] | 9 |
| O=C1NC(=O)C(c2ccccc2)=C1Nc1cccc(O)c1 [SB-390534] | 2 |
| CN(C)c1cc(-c2ccc3c(N)n[nH]c3c2)nc(N)n1 [GSK2219329] | 0 |
| Cc1ccc(Oc2ccc(Nc3ncnc4cc[nH]c34)cc2C)cn1 | 10 |
| CN1C(=O)C(Nc2ccccc2)=C(c2ccccc2)C1=O [SB-300079] | 0 |

The compounds below were run on BRSK2. Conditions: concentration: 1 μM, replicates: in singlicate; n = 1.

| SMILES | %Inh [%] |
| --- | --- |
| Cc1cccc(-c2cc(-c3c[nH]nc3-c3ccccn3)ccn2)c1 [GW679395] | 0 |
| COc1ccc(-c2coc3ccc(-c4nnc(SCc5cccc(C#N)c5)o4)cc23)cc1 | 10 |
| COc1ccc(CNC(=O)NC2CCN(c3ccnc(Nc4ccc(F)cc4)n3)C2)cc1 (stereo not drawn) [GSK1379706] | 3 |
| COc1cc2ncn(-c3cc(OCc4ccncc4Br)c(C(N)=O)s3)c2cc1OC [GW854278] | 20 |
| Cc1nnc(-c2ccc(C)c(-c3ccc(C(=O)O)cc3)c2)o1 [GW608005] | 8 |
| COc1cc2ncn(-c3cc(OCCCc4ccccc4)c(C(N)=O)s3)c2cc1OC [GSK205189] | 3 |
| Cc1cc(Nc2nc(-c3cccc(C)n3)nc3ccccc23)ccn1 [GW872411] | 13 |
| Cc1ccc(-c2ccc3c(ccc4sc5c(c43)NC[C@@H](C)N=C5N(C)C)n2)cn1 | 0 |
| CCc1ccc(-c2ccc3c(c2)-c2nn(C)cc2S(=O)(=O)N3C)cc1 | 11 |
| Nc1n[nH]c2ncc(-c3ccccc3)cc12 [SB-517081] | 0 |
| Nc1ncnc2c1ncn2-c1cccc2ccccc12 [SKF-97184] | 22 |
| O=C(NCCNc1ccnc(Nc2ccc(F)cc2)n1)Nc1ccc2c(c1)OCO2 [GSK1379882] | 0 |
| O=C(Nc1n[nH]c2nc(-c3ccccc3)c(Br)cc12)C1CC1 [SB-708998] | 32 |
| Cl.NS(=O)(=O)c1cccc(Nc2cc(-c3ccc(F)cc3)n[nH]2)c1 [GW824645] | 0 |
| O=C(Nc1ccc2c(c1)OCO2)NC1CCN(c2ccnc(NCc3ccc(F)cc3)n2)CC1 [GSK1379859] | 0 |
| CC(C)(C)c1ccc(C(=O)Nc2cn3cc(-c4ccccc4)ccc3n2)cc1 | 0 |
| C[C@@H]1CC[C@H](C(=O)NC2CCCCC2)CN1c1cc(-c2ccc3c(N)n[nH]c3c2)nc(N)n1 [GSK2291363] | 10 |
| O=C(Nc1n[nH]c2nc(-c3ccccc3)c(Cl)cc12)C1CC1 [SB-734909] | 51 |

| SMILES | %Inh [%] |
| --- | --- |
| COC(=O)c1c(-c2ccccc2)c2cc(Br)ccc2c(=O)n1Cc1ccc(NC(=O)CCC(=O)O)cc1 | 0 |
| O=C(Nc1n[nH]c2cc(-c3ccccc3F)ccc12)C1CC1 [SB-733371] | 0 |
| Cc1nc(N(C)[C@H]2CN(C(=O)CC#N)CC[C@H]2C)c2cc[nH]c2n1 | 0 |
| Cc1nn2c(=O)cc(N3CCOCC3)nc2n1Cc1cccc(Cl)c1Cl [GSK2342769] | 0 |
| Cc1cccc(-c2nc(Nc3ccc4c(cnn4C)c3)c3ccccc3n2)n1 [GW876731] | 2 |
| FC(F)(F)c1ccc(-c2ncn(CCCN3CCOCC3)c2-c2ccncc2)cc1 [SB-217780] | 7 |
| COc1cc(Nc2ccnc3ccc(C(F)(F)F)cc23)cc(OC)c1OC [GW577382] | 10 |
| CCS(=O)c1ccc(-c2coc3ccc(-c4nnc(C)o4)cc23)cc1 (stereo not drawn) | 11 |
| O=c1cc(N2CCOCC2)nc2n(Cc3ccc(F)c(Cl)c3)ccn12 [GSK2297099] | 0 |
| CCC(=O)c1c(-c2ccccc2)c2cc(Cl)ccc2c(=O)n1Cc1cc(S(C)(=O)=O)n(CCC(C)(C)O)n1 | 0 |
| Cn1c(=O)c(F)c(Nc2ccc(I)cc2F)c2c(=O)n(OC[C@H](O)CO)cnc21 | 15 |
| COc1cc(OC)cc(-c2cc3cnc(N)nc3nc2NC(=O)NC(C)(C)C)c1 | 6 |
| Fc1cccc(CSc2nnc(-c3ccc4c(c3)CCO4)o2)c1 | 0 |
| COc1cc(Nc2nccc(N3CCC(NC(=O)C4COc5ccccc5O4)C3)n2)cc(OC)c1OC (stereo not drawn) [GSK1379761] | 0 |
| O=C1NC(=O)C(c2ccccc2)=C1Nc1cccc(O)c1 [SB-390534] | 0 |
| CN(C)c1cc(-c2ccc3c(N)n[nH]c3c2)nc(N)n1 [GSK2219329] | 0 |
| Cc1ccc(Oc2ccc(Nc3ncnc4cc[nH]c34)cc2C)cn1 | 19 |
| CN1C(=O)C(Nc2ccccc2)=C(c2ccccc2)C1=O [SB-300079] | 0 |
